Sequences and labels used below:
T1: UNK ZnF1-3 (human, UniProt Q9C0B0 31-174)
T1 sequence: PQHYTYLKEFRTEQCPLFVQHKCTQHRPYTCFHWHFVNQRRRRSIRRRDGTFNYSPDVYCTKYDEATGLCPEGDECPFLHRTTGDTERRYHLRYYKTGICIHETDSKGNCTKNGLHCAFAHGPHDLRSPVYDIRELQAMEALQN

B1: chr9:127920631:127920632:-_ENSG00000119414_ENST00000456642|hu_mus|motif|central (ssRNA)
RNA: GGGAGUUCUACAGUCCGACGAUCAAUACGGUCAGGCCACUUAGCCUUUAGUGCAAGAAGAUAAGUGAAGGUCUCCAAACGGUAGUAACCUCUGUCUACAAAAUCACCCAUAAAUAUGUAGUUUGUGUCAGGAACCUGACCUCCCAACAGAGGAUUGAGCAUCA
B2: chr7:140404665:140404666:+_ENSG00000090266_ENST00000247866|hu_hu|hu_hu_hu_mus_False|1_1 (ssRNA)
RNA: GGGAGUUCUACAGUCCGACGAUCUGCUCCUACUCGUCCAGAGAGUUUACAGUGUCAGUCCUCGUCAUCAGGAGGGAUUCCCAGUUCUUCAUCUGUCCACUGUGAAGGAUCUGGAUAUGAAAAGUGACCCAGCACAGCUUCUGACAACAGAGGAUUGAGCAUCA
B3: chr7:109302599:109302600:-_ENSMUSG00000063550_ENSMUST00000070165|mus_mus|FALSE|FALSE (ssRNA)
RNA: GGGAGUUCUACAGUCCGACGAUCAGAGUCAUCUUCUCCAUCCUGCUGAUUGUUCUCAUCAACAGGUUUGCUCAGGAAGCUAAAUCUUUCUCCAUUUUCUGGAUACUCAGAGGGUGAAGCUAGAUCUUCUGAAUCAUGAUUAACCAACAGAGGAUUGAGCAUCA
B4: chr8:26227902:26227903:+_ENSG00000221914_ENST00000315985|hu_hu|motif|central (ssRNA)
RNA: GGGAGUUCUACAGUCCGACGAUCGGAAUGCCAACCCUAAUUCACUUUGUCUUGAAAUAUAUACAGAUUGUUUGUAGUAGCGGCGGCAAUGAUAUUUUCCUUGGGGUGCCAGGCUGUGUGAAGGAUUUUCUUAUUGAAGUCUAGCAACAGAGGAUUGAGCAUCA
B5: 16983635_16983755_221_5pUTR_ENSMUSG00000063358_ENSMUST00000069107|mouse|control|control (ssRNA)
RNA: GGGAGUUCUACAGUCCGACGAUCGACCAUCUCCGGGCCCGCCGCCGCCGCCGCCGCCAUGUUGGCUGCACAGCCGCCGCCGCCGCCGCCGCCGCCGCGUUCGGUUCGACGCUUCGCGGCUGCCGCUCGACUUAUGCUGCGCUUCAACAGAGGAUUGAGCAUCA
B6: chr3:179287964:179287965:+_ENSG00000136518_ENST00000429709|hu_hu|hu_hu_hu_mus_True|18_18 (ssRNA)
RNA: GGGAGUUCUACAGUCCGACGAUCCUUGAGUGGUGAGAUGGCCUCCAUGUUCUCCCUGGGCACGCGGAGGGCAUUGGUGUCUAUGUAGUAGGUGGGCCCGCCCUGCUUGCCUUUGUCGCCAUCUAUUUCCAUCAUUGUACUUCCCAACAGAGGAUUGAGCAUCA
B7: chr5:171327072:171327073:-_ENSG00000072803_ENST00000265094|hu_hu|FALSE|FALSE (ssRNA)
RNA: GGGAGUUCUACAGUCCGACGAUCUACCAGCUCUGCUGCACACAGAGACCUGGCAUCCAGGUACGAAAGAAUGUUUUCUGCUAUGUGAUCUAAGCCUUGCUCUGGUAAAGCGGUAAUAAAGUCCCGCUGCAACAUGGGCUUCAGCAACAGAGGAUUGAGCAUCA
B8: 97033003_97034721_1993_CDS_ENSG00000121152_ENST00000240423|human|control|control (ssRNA)
RNA: GGGAGUUCUACAGUCCGACGAUCCCUGUGGUUUGCCUCUGCAUCUGCCUCCUUUCCGGAGAGCGCUGUCAGCAGACUCCACAUGCUCUGCUUCAGUUUCUUCAUGUCCAUCUUUUUGGCAGUCUUGGCAUAGUGAAUUUCAAUCAACAGAGGAUUGAGCAUCA
B9: chr2:151796264:151796265:-_ENSMUSG00000027459_ENSMUST00000062047|mus_mus|motif|central (ssRNA)
RNA: GGGAGUUCUACAGUCCGACGAUCUGUUCGGCUGGCCUCAGAUGGGGACACAGGACUAUCACACAAGUUGAUGAGGCUGCGGAGGAUGUCGAGGUCCAGUUGGGGCCGGCGGCCAGAACAGGGCAGGACUCGGCGACUGGGUGUCAACAGAGGAUUGAGCAUCA
B10: chr17:38438176:38438177:+_ENSG00000171475_ENST00000323571|hu_mus|FALSE|FALSE (ssRNA)
RNA: GGGAGUUCUACAGUCCGACGAUCCCCCCUGACCAUGUAGCUAGGGACUGAGAGUCACAGGGAAGGGAAAGCUUACACCUGGAAUGUGAAGAAUCUGAUUUACAGCUGAUGGCAGGUUGGGUUUCCAGAAGGGCAGACAGCGCACAACAGAGGAUUGAGCAUCA
B11: chrX:71549762:71549763:+_ENSMUSG00000019087_ENSMUST00000019231|mus_mus|mus_mus_mus_hu_False|8_18 (ssRNA)
RNA: GGGAGUUCUACAGUCCGACGAUCAAACCCGUGUACUUCUUAUUGUUAGCACAACAUCACCAGAAAACGAUAACGACAGCCAAGCAGGACAGACAGUUAAGUAGUACUUCCACACUCCGCAAAUUCAAGGAACCUCAAACCUUACAACAGAGGAUUGAGCAUCA
B12: chr2:125499325:125499326:+_ENSMUSG00000091337_ENSMUST00000164756|mus_mus|FALSE|FALSE (ssRNA)
RNA: GGGAGUUCUACAGUCCGACGAUCGAGCUCUUCGGUCAGUCGAUUGACAACCAUCAGCGAAAACAGCUCUUCGAUAAAAGCUAGCUGGUCGAAAGGGCUCUUCUCACACCGCGCCUGAAAGCCGCCAUCCAGGGCAUCUCCGGCCAACAGAGGAUUGAGCAUCA
B13: chr6:144948378:144948379:-_ENSMUSG00000030268_ENSMUST00000111742|mus_mus|FALSE|FALSE (ssRNA)
RNA: GGGAGUUCUACAGUCCGACGAUCAGGGAACACCAGGCCAGCAGGGCUGCAUGGGGAGCCCAAAUCUGCCCCAAUUAGAAACAAACAAACAAAAAAAAAACAACCAAAACAAAAAACAAAAGAACCUCACCAGCAAAAGAAACACAACAGAGGAUUGAGCAUCA
B14: chr14:76904430:76904431:+_ENSMUSG00000022010_ENSMUST00000022587|mus_mus|mus_mus_mus_hu_True|8_98 (ssRNA)
RNA: GGGAGUUCUACAGUCCGACGAUCUGCAGCCAAAAACAGAGAGAGGGAAAAAAAGAGGGAACACCAGCAGCCUUGUAUAAGCUAGAUAAAAUCUUCUGGCUUUCCGCAGCCCAGGGAGAAACAGAAAUGGUGCUGGCUAAUUUACAACAGAGGAUUGAGCAUCA
B15: chr14:76904430:76904431:+_ENSMUSG00000022010_ENSMUST00000022587|mus_mus|mus_mus_mus_hu_True|58_98 (ssRNA)
RNA: B14 RNA with U77C, G80A, U127A, G128C, U130G, G131C, C132A, U133G, G134C, G135C
B16: chr1:163116941:163116942:-_ENSG00000143248_ENST00000313961|hu_mus|FALSE|FALSE (ssRNA)
RNA: GGGAGUUCUACAGUCCGACGAUCACAAAGCAGUCAGAAAGAACCAAAAAAAAGAAAAAAAAAAGAAAAAGAAAAAAGUGAGGGCUCUUAGACAACAGAUCCACAUAACCAAACUAACAUGAGCGAAAGAGUUAGCAACACAGCCAACAGAGGAUUGAGCAUCA

Where a chain is given by its changes, count along the chain named. Over roughly 24,000 sequences, “enrichment r” has its median near 0.99; the highest 2% begin near 3.7. The entries come from a sample that favours the highest values as a whole.

The target of this assay is T1, UNK ZnF1-3. As to the kind of experiment: nsRBNS (natural sequence RNA bind-n-seq); RBNS binding buffer (assumed for nsRBNS): 25 mM Tris pH 7.5, 150 mM KCl, 3 mM MgCl2, 0.01% Triton X-100, 500 ug/ml BSA, 20 U/ml SUPERase-In, 4 C; UNK is unkempt and MSI1 is Musashi-1; names of the RNAs are library labels; protein concentration not given here; high values mean tight binding.
B1 yielded a binding signal of 0.995 enrichment R.
On to B2, for which the binding signal amounted to 1.35 enrichment R.
As for B3, the figure is 0.565 enrichment R; as for B4, 1.11 enrichment R; as for B5, 0.486 enrichment R.
For B6, the binding signal is 0.497 enrichment R.
The figure for B7 is 1.05 enrichment R; for B8 it is 0.375 enrichment R.
For B9, the binding signal amounted to 0.777 enrichment R.
Molecule B10 yielded a binding signal of 1.6 enrichment R.
As for B11, the figure is 1.46 enrichment R.
The figure for B12 is 1.3 enrichment R; for B13 it is 7.87 enrichment R.
In the case of B14, the binding signal is 3.33 enrichment R.
As for B15, the binding signal amounted to 3.56 enrichment R.
In turn, B16 gave a binding signal of 10.6 enrichment R.

These data come from paper PMC12136788.
